Data on 12 compounds can be found in PubChem BioAssay (NCATS).

The target in assay [1] is Arylsulfatase A (Homo sapiens) (UniProt P15289). Nature of the assay: qHTS screen for enhancers of Arylsulfatase A (ASA1): LOPAC Validation Assay (AID 720538). Summed up:
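First, ASA-I179S fibroblasts from an MLD patient adhered for 6 hrs. Next, compounds were added for 48h. Then pNCS substrate (0.5mM final) with lysis buffer reacted 14h at room temperature before NaOH stop and fluorescence measurement.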
For orientation: Quantitative high-throughput screening tests each substance at several concentrations.

Assay [2] is described as follows: qHTS for compounds that reverse cellular toxicity of Amyloid beta (A-beta) peptide in yeast: LOPAC Validation Assay (AID 720559).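 Further: plate controls were DMSO for no effect and equimolar ferric chloride plus clioquinol rescue for full effect.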 Summed up:
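Activity is expressed relative to DMSO and an equimolar ferric chloride/clioquinol mix. Compounds were pinned into medium with A-beta-expressing yeast, grown 48 hr at 30 C, then read by absorbance at 600 nm.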

Assay [3] in a line: qHTS for Activators of Parkin Expression: LOPAC Validation Assay (NLuc Reporter) (AID 720572;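 further: 0% = DMSO and 100% = positive control compound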). The essentials:
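Neuronal cells with a Parkin promoter-driven FLuc/NLuc coincidence reporter were treated 24 h at 37 C in 7-point dose response (LOPAC). NLuc luminescence read after FLuc; signals normalized to DMSO and positive control (100%).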

A short description of assay [4]: qHTS for Activators of Parkin Expression: LOPAC Validation Assay (FLuc Reporter) (AID 720573;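 further: 0% = DMSO and 100% = positive control compounds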). Summed up:
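A neuronal cell line harbouring FLuc and NLuc reporters behind the Parkin promoter was exposed to compounds for 24 h. Firefly luciferase signal, measured after 10 min with detection reagent, was scaled to DMSO and positive-control wells.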

Assay [5] addresses T1, Hexokinase-4 (Homo sapiens) + Glucokinase regulatory protein (Homo sapiens) (UniProt P35557+Q14397). The assay can be described thus: qHTS assay for inhibitors of recombinant human GCK-GKRP interaction: Diaphorase-coupled assay (AID 743205). The essentials:
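Inhibitors of the GCK–GKRP complex relieve GKRP suppression of GCK, detected through a G6PDH–diaphorase cascade reducing resazurin. Human GST-GCK and FLAG-GKRP are used at 10 nM with 5 mM glucose and 0.4 mM ATP.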

Assay [6] concerns the target T1, Hexokinase-4 (Homo sapiens) + Glucokinase regulatory protein (Homo sapiens). The assay can be described thus: qHTS assay for inhibitors of recombinant human GCK-GKRP interaction: ADP-Glo assay (AID 743206).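 Further: plate controls were DMSO plus enzyme for no effect and no enzyme for full effect.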 The essentials: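 GST-GCK and FLAG-GKRP (15 nM each in the dispensed mix, with 2 uM S6P) react with 0.4 mM ATP and 5 mM glucose (final) in Hepes pH 7.6 for 60 min at room temperature. ADP is measured by ADP-Glo luminescence.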

Assay [7] shares this target. Nature of the assay: qHTS assay for inhibitors of recombinant human GCK-GKRP interaction: HTRF assay (AID 743207).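 Further: 0% = DMSO with GCK present and -100% = DMSO wells lacking GCK.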 The essentials:
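Steps: dispense GCK–GKRP complex (5 nM each, GST- and FLAG-tagged) with 2 uM S6P; pin in compounds; add XL665/Eu-cryptate-labelled antibodies; incubate 60 min at room temperature; read time-resolved FRET at 665 and 615 nm.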

Assay [8] is described as follows: qHTS Assay for Identifying Gametocytocidal Compounds (AID 743244). Further: potency means the concentration at half of the fitted maximal effect.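 On max response: on the % scale 0 is the no-effect control and ±100 the full control effect; actives lower the fluorescent signal which means gametocytes are killed.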 The following applies: P. falciparum 3D7 stage III-V gametocytes, alamarBlue, 72 h; max response: stronger effect = lower value. The essentials: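 Viability read-out was resazurin reduction (alamarBlue, 24 h) measured at Ex 525/Em 598 nm. Beforehand, late-stage (III-V) 3D7 P. falciparum gametocytes at 20,000 cells/well were incubated with compound 72 h at 37C under 5% CO2.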

Assay [9] can be described thus: qHTS profiling of the MIPE4 collection as inhibitors of Plasmodium falciparum (3D7) proliferation (AID 743344; call rule not given here;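 further: scaled between DMSO vehicle wells and 0.29 µM artemisinin as full inhibition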). The following applies: P. falciparum 3D7 in erythrocytes, SYBR Green DNA fluorescence, 72 h; at 28.5 µM (top of the series) unless noted. Summed up:
(§1)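 Erythrocytes infected with P. falciparum (0.3% parasitemia, 2.5% hematocrit) incubated with compounds 72 h at 37 C, 5% CO2. Lysis with saponin/Triton buffer containing SYBR Green I, overnight at room temperature in the dark; DNA fluorescence (485/535 nm) normalised to 0.29 uM artemisinin and DMSO.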

Assay [10] can be described thus: qHTS profiling for inhibitors of Plasmodium falciparum (3D7) proliferation (AID 743322).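 Further: infected erythrocytes exposed to compound for 72 h before lysis; 100% = DMSO vehicle wells and 0% = 0.29 µM artemisinin.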 Particulars: P. falciparum 3D7 proliferation; at 28.7 µM (top of the series) unless noted. The essentials: as §1
Assay [11] in a line: qHTS profiling for inhibitors of Plasmodium falciparum (DD2) proliferation (AID 743323; call rule not given here). The following applies: lower = more inhibition; at 28.7 µM (top of the series) unless noted. Summed up:
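P. falciparum Dd2-infected erythrocytes (0.3% parasitemia, 2.5% hematocrit) exposed 72 h at 37 C, 5% CO2. Lysis with SYBR Green, overnight at room temperature, fluorescence 485/535 nm; normalized to 0.29 uM artemisinin and DMSO.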

Assay [12] is described as follows: qHTS profiling for inhibitors of Plasmodium falciparum (HB3) proliferation (AID 743324).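 Further: 100% = DMSO vehicle wells and 0% = artemisinin-treated control wells.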 Particulars: Plasmodium falciparum HB3 blood-stage proliferation; at 28.7 µM (top of the series) unless noted. Summed up: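 P. falciparum HB3 grown in erythrocytes (0.3% parasitemia, 2.5% hematocrit final) with compound for 72 h at 37 C, 5% CO2. Parasite DNA detected by SYBR Green after saponin/triton lysis overnight; normalized to 0.29 uM artemisinin and DMSO.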

Assay [13] in a line: qHTS assay for small molecule agonists of the antioxidant response element (ARE) signaling pathway measured by Nrf2-dependant transcriptional activity (AID 720636; active means well fitted curve in the direction sought with a large enough effect in the repeat runs; an effect the other way counts as inactive or inconclusive;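 further: HepG2 cells with an ARE-driven luciferase reporter; % of control where 0% means no effect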). Summed up: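 We exposed ARE-luc HepG2 cells, seeded in assay medium with 1% dialyzed FBS and allowed 6 hr to adhere, to test compounds overnight (16 hr, 37 C) before measuring luciferase with ONE-Glo.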
A short description of assay [14]: qHTS assay for small molecule antagonists of the retinoid-related orphan receptor gamma (ROR-gamma) signaling pathway - cell viability counter screen (AID 720652; active means well fitted curve in the direction sought with a large enough effect in the repeat runs; an effect the other way counts as inactive or inconclusive;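 further: compound exposure lasted 16 hr before ATP read; on the % scale 0 is the no-effect control and ±100 the full control effect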). The essentials: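 Luminescence from CellTiter-Glo after 30 min at room temperature reported cellular ATP as the cytotoxicity measure. Cells were the CHO reporter line with doxycycline-induced ROR-gamma expression, exposed to compound for 16 hr at 37 C.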

Assay [15] in a line: qHTS assay for small molecule agonists of the antioxidant response element (ARE) signaling pathway measured by Nrf2-dependant transcriptional activity - cell viability counter screen (AID 720653; active means well fitted curve in the direction sought with a large enough effect in the repeat runs; an effect the other way counts as inactive or inconclusive; further: on the % scale 0 is the no-effect control and ±100 the full control effect). Particulars: ARE-bla HepG2 viability, CellTiter-Glo ATP luminescence, 16 h; max response: stronger effect = lower value. The essentials:
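ARE-bla HepG2 cells treated with compounds for 16 h at 37C; this counter screen measures viability as intracellular ATP by CellTiter-Glo luminescence after 30 min at room temperature.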

Assay [16] is described as follows: qHTS assay for cell viability of HEK293 cells (AID 743288). Further: on the % scale 0 is the no-effect control and ±100 the full control effect; nearly all actives have a fitted effect of over 50% in size. The following applies: ATP luminescence (CellTiter-Glo), 18 h; max response: stronger effect = lower value. The essentials: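 The Tox21 protocol used parental HEK293 cells treated for 18 h at 37 C with compounds delivered by pintool; ATP-coupled luminescence after 30 min at room temperature gave viability.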
A short description of assay [17]: qHTS assay for cell viability of the p53RE-bla HCT-116 cell line (AID 743292). Further: on the % scale 0 is the no-effect control and ±100 the full control effect; nearly all actives have a fitted effect of over 55% in size. The essentials:
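In this qHTS counter-screen, metabolically competent p53RE-bla HCT-116 cells were counted via their ATP content. Compounds were applied for 16 h at 37 C and luciferase-coupled luminescence was measured.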

Values joined by “and” are separate entries in the source; they are usually repeats but may differ in a detail not shown here. Equal values may be shown once. Records with an inconclusive call do not appear. Active and inactive are the calls of the source. Unless noted, the call rests on the fitted dose curve; in most records, active means well fitted curve in the direction sought with a large enough effect; inconclusive means small, poorly fitted or top-dose-only effect, or another doubt; inactive means no such curve, though single readings can be large; an effect the other way counts as inactive or inconclusive.

T1 sequence (P35557 whole entry, looked up): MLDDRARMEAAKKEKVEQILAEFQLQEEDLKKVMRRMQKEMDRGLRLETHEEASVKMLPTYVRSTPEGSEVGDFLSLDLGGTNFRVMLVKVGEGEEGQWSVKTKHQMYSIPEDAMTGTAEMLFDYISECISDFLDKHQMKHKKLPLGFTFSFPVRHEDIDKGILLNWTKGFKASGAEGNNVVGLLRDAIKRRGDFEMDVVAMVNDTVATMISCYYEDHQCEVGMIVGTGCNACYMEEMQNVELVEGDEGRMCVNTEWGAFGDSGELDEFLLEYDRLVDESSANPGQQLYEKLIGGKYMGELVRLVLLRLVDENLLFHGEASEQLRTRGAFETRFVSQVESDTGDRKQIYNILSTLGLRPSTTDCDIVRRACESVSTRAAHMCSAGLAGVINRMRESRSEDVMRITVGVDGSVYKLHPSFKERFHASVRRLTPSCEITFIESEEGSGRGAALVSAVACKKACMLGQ
T1 sequence (Q14397 whole entry, looked up): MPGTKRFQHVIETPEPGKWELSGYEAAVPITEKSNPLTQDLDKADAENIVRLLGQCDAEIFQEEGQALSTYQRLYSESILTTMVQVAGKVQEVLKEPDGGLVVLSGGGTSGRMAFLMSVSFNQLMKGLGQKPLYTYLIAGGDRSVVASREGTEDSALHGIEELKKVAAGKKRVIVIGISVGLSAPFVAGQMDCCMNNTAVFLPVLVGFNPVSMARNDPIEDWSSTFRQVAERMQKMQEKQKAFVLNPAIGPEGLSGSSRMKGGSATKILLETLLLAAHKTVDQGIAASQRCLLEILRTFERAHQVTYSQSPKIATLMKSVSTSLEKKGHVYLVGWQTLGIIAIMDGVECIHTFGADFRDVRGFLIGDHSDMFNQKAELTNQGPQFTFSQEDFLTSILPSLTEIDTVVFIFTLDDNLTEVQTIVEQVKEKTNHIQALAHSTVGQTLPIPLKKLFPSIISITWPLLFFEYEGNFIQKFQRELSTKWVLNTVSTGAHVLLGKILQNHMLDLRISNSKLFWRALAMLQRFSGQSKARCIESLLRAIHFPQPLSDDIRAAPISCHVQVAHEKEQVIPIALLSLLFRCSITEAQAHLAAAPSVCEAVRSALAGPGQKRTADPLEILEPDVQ
Arylsulfatase A (Homo sapiens), sequence (P15289 whole entry, looked up): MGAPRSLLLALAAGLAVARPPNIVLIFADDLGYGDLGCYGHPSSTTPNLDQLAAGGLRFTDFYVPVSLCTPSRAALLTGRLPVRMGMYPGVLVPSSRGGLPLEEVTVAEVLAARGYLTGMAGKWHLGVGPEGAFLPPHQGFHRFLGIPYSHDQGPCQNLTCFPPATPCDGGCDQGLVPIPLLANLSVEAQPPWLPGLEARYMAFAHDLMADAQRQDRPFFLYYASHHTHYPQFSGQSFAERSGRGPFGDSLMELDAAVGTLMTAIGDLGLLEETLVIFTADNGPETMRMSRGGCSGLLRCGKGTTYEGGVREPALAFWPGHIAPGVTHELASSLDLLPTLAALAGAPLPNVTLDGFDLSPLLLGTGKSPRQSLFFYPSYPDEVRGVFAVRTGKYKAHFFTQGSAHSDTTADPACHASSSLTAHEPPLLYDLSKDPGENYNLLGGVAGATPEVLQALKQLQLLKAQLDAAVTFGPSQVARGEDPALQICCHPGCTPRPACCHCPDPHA

Turning to `OC(CN1CCN(c2cccc(Cl)c2)CC1)C(c1ccccc1)c1ccccc1` (stereo unspecified), the Potency result in assay [1] and in assay [4] was “inactive” each time. Further, the call in [2], in assay [3], in assay [5], in [6] and in [7] was inactive. In [8], the max response is 26.8% (inactive). This compound came in with a parasite growth, % of DMSO control in assay [9] of 42.2%.

On to `COc1ccc(C2(C#N)CCC(C(=O)O)CC2)cc1OC1CCCC1` (stereo unspecified), for which the max response in assay [8] is 4.12% (inactive).

For the compound `Cc1cc2c(s1)Nc1ccccc1N=C2N1CCN(C)CC1`, the max response in [8] is 2.02% (inactive).

Consider `Oc1ccc2ccccc2c1SSc1c(O)ccc2ccccc12`, for which the compound was called inactive in assay [2], in assay [3], in [5], in assay [6] and in [7]. Moreover, the Potency result in assay [4] is “inactive”. Besides, in assay [8], the Potency was 3.55 µM (active). The same compound yielded a parasite growth, % of DMSO control in [9] of 6.56%.

Turning to `Cc1cccc(C)c1OCC(=O)N[C@@H](Cc1ccccc1)[C@@H](O)C[C@H](Cc1ccccc1)NC(=O)[C@H](C(C)C)N1CCCNC1=O`, in assay [8], the Potency is 11.2 µM (active) and 6.62 µM (active). Besides, the remaining parasite growth % (stronger effect = lower value) in assay [10] is -1.44%. The activity, percent of control in assay [11] came to 0.873%. The compound also yielded a remaining proliferation (% of control), lower = more inhibition in assay [12] of 0.361%. The parasite growth, % of DMSO control in assay [9] is 6.88%.

As for `Cc1ccc(NC(=O)c2ccc(CN3CCN(C)CC3)cc2)cc1Nc1nccc(-c2cccnc2)n1`, the Potency in assay [8] was 12.6 µM (active). Besides, the remaining parasite growth % (stronger effect = lower value) in assay [10] was 1.04%. This compound registered an activity, percent of control in [11] of 7.63%. The compound further yielded a parasite growth, % of DMSO control in assay [9] of 6.13%.

On to `C[C@H](Cc1ccc(O)c(O)c1)[C@@H](C)Cc1ccc(O)c(O)c1`, for which the compound was classed as inactive in assay [2], in [5], in assay [6] and in assay [7]. Further, the Potency entry in assay [4] is “inactive”. Moreover, the max response in [8] is 4.03% (inactive). Further, the parasite growth, % of DMSO control in assay [9] stood at 15.1%.

Consider `COc1cc(Nc2c(C#N)cnc3cc(OCCCN4CCN(C)CC4)c(OC)cc23)c(Cl)cc1Cl`, for which the Potency in assay [8] is 3.55 µM (active). Besides, the remaining parasite growth % (stronger effect = lower value) in [10] was -0.245%. In addition, the activity, percent of control in assay [11] worked out at 4.4%. The same compound came in with a remaining proliferation (% of control), lower = more inhibition in assay [12] of 1.13%. The parasite growth, % of DMSO control in assay [9] came out at 6.35%.

Consider `CC(C)c1ccc2c(c1)c(SC(C)(C)C)c(CC(C)(C)C(=O)O)n2Cc1ccc(Cl)cc1`, for which the Potency entry in assay [1] and in assay [4] was “inactive” throughout. Besides, the call in [2], in [5], in assay [6] and in assay [7] was inactive. Besides, the max response in [8] is 14.3% (inactive) and 21.6% (inactive). Besides, the remaining parasite growth % (stronger effect = lower value) in [10] is 39.7%. In assay [11], this compound returned an activity, percent of control of 27.3%. The remaining proliferation (% of control), lower = more inhibition in assay [12] worked out at 22.8%. In assay [9], this compound gave a parasite growth, % of DMSO control of 21.7%.

As to `NC(=NCc1ccccc1)NC(=O)c1nc(Cl)c(N)nc1N`, the result in assay [2], in assay [3], in assay [5], in [6] and in assay [7] was inactive. In addition, the Potency entry in [4] is “inactive”. Besides, the Potency in assay [8] is 23.5 µM (active). The remaining parasite growth % (stronger effect = lower value) in assay [10] was -0.258% [at 18.4 µM]. This compound returned an activity, percent of control in [11] of 10.1% [at 18.4 µM]. This compound also registered a parasite growth, % of DMSO control in assay [9] of 103%.

Take `CC(=O)Nc1ccc(O)cc1`: the Potency entry in assay [13] and in [17] was “inactive” throughout. Further, the compound was classed as inactive in assay [14]. The max response in [15] was -1.61% (inactive) and -10.9% (inactive); in [16], -9.69% (inactive) and -0.289% (inactive).

Consider `Cc1c(OCC(F)(F)F)ccnc1CS(=O)c1nc2ccccc2[nH]1` (stereo unspecified), for which the Potency entry in assay [1] was “inactive”. Moreover, the compound was called inactive in [3], in assay [5], in assay [6] and in assay [7].
